Mtb bLac sens: beta-lactam sensitization of Mtb H37Rv | M. tuberculosis H37Rv growth with meropenem, percent inhibition | inhibition, % at 25 µM | actives 0.27% (n = 330,000) | AID 434955; call rule not given here;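 further: growth measured after seven days incubation then overnight dye step; 0% = bacteria only wells and 100% = bacteria with antibiotic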
GDH-TPI counter: GDH-TPI coupled enzyme inhibition counter-screen; inhibition, % at 4.8 µM; actives 1.2% (n = 360,000); GDH-TPI coupled enzyme counterscreen, NADH absorbance; in the data active means inhibition above about 30%;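 further: 0% = DMSO wells and 100% = wells lacking the enzyme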
UGM FP inh: blocks M. tuberculosis UGM enzyme. P9WIQ1. purified UGM, fluorescence polarization probe displacement. inhibition, % at 10 µM. actives 0.06% (n = 320,000). AID 504406; in the data active means inhibition above about 10%, passing the limit was not always enough
Mtb FBA inh: Mtb fructose-bisphosphate aldolase inhibition. P9WQA3. purified M. tuberculosis FBA, fluorescence read-out. inhibition, % at 1 µM. actives 2.3% (n = 360,000). AID 588726; in the data active means inhibition above about 27%;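 further: 0% = vehicle and 100% = reference inhibitor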
Rv3671c protease: inhibits the M. tuberculosis serine protease Rv3671c. AID 2606. inhibition, % at 5.96 µM. actives 0.048% (n = 320,000). P9WHR9; in the data active means inhibition above about 38%;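 further: extracellular domain of Rv3671c used as enzyme; 0% = enzyme with DMSO and 100% = no enzyme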
Target sequence (P9WHR9 whole entry, looked up, the tested form may be a part): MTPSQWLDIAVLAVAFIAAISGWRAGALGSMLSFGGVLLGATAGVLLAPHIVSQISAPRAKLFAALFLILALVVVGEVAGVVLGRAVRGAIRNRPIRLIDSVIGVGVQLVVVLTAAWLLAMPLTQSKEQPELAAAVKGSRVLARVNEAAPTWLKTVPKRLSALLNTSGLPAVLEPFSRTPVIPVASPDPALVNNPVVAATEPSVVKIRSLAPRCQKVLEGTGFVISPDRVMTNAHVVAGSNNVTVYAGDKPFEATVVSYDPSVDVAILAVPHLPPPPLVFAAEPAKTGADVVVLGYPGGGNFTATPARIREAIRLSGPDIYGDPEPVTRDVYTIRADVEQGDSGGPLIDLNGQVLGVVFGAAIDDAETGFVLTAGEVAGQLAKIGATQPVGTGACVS
An asterisk follows results filed as active; . = no result shown; + = active, no number. A selection: hits, their analogues and other compounds. The true share with any hit is near 3.5%.

SMILES	Mtb bLac sens	GDH-TPI counter	UGM FP inh	Mtb FBA inh	Rv3671c protease
COc1ccc(C(=O)Nc2nc(C)c(C(=O)N(C)C)s2)cc1OC	-2.0	17.7	0.9	1.6	2.8
O=C(O)CCC(=O)Nc1ccc(-c2nnc(-c3ccco3)o2)cc1	0.6	16.9	-2.5	140.8*	4.4
Cc1ccc(/C=C(\C#N)C(=O)NCC2CCCO2)o1 (configuration not stated)	-2.8	22.4	1.2	2.0	-12.4
O=C(COC(=O)c1ccccc1)NCC1CCCO1 (configuration not stated)	-12.1	-3.1	1.6	-4.0	-4.2
CCC(=O)N1CCc2cc(Br)cc(S(=O)(=O)N3CCC(C(=O)NC(C)C)CC3)c21	-4.1	-6.2	-5.0	-0.3	-9.0
Cc1nc2ccccn2c1C(=O)N/N=C/c1ccc(CNC(=O)C(=O)Nc2ccccc2)o1	8.7	37.6*	-0.3	-0.1	-4.6
C(=N\Nc1nc2ccccc2s1)/c1ccco1	86.3	41.6*	-1.6	-0.9	3.0
CC(=O)c1ccccc1N(C(=O)c1ccco1)C(C(=O)NC1CCCC1)c1ccc(C)cc1 (configuration not stated)	-1.1	8.9	1.3	-3.6	4.3
Cc1ccc(C(C(=O)NCC2CCCO2)N(C(=O)c2snc(C(N)=O)c2N)c2ccccc2)o1 (configuration not stated)	2.3	14.2	0.5	11.9	-1.1
COc1ccc2oc3ccc(OC)cc3c(=O)c2c1	39.9	0.6	0.7	48.7*	9.6
COc1cc(N2Cc3ccccc3C2)ccc1C=O	5.0	33.6*	-1.2	1.5	-5.1
CC(C)C(=O)N1N=C(c2ccc(NS(C)(=O)=O)cc2)CC1c1cccs1 (configuration not stated)	3.0	28.5	-0.7	+	11.8
COc1cc(NC(=O)/C=C/c2ccccc2)c(C(=O)O)cc1OC	-5.9	44.4*	0.2	-6.9	-10.8
Cc1ccc2nc(C)c(C(=O)N/N=C/c3cccs3)n2c1	3.3	36.6*	-0.8	1.1	2.0
COc1ccc(N2CCN(S(=O)(=O)c3c(C)noc3/C=C/N(C)C)CC2)cc1	-4.5	39.9*	0.6	2.4	-0.3
CCCCCC(=O)N1CCN(CCN=CC2=C(O)CC(c3ccc(OC)cc3)CC2=O)CC1 (configuration not stated)	-1.6	2.6	-2.6	5.3	-3.5
COc1ccc(CCNC(=O)c2c(N)n(CCN3CCOCC3)c3nc4ccccc4nc23)cc1OC	24.4	3.4	0.1	12.1	0.7
COc1ccc(NC(=O)COC(=O)C2COc3ccccc3O2)cc1OC (configuration not stated)	.	3.5	.	4.8	.
CC1CCN(C(=O)CSc2nc(N)c3c4c(sc3n2)CN(C)CC4)CC1	.	11.0	.	30.9*	.
O=C(NCCN1CCOCC1)c1ccc2ccccc2n1	-17.8	5.5	-2.6	-0.4	4.8
O=C(NN1C(=O)c2ccccc2NC1c1ccccn1)c1ccc(Br)cc1 (configuration not stated)	-11.3	2.1	-0.8	-1.8	-2.3
CC(/C=N/n1c(-c2n[nH]c3c2CCC3)n[nH]c1=S)=C\c1ccco1	-1.0	44.8*	-1.4	0.9	0.4
Cc1ccc2c(COC(=O)c3ccc(C)c(C)c3)cc(=O)oc2c1	-13.6	2.2	0.6	1.5	4.7
O=C(N=c1ccn(-c2nc3ccccc3nc2NS(=O)(=O)c2ccc(Cl)cc2)cc1)c1ccccc1Cl	-6.8	.	34.1*	.	1.4
O=C1OC(c2ccc([N+](=O)[O-])cc2)=N/C1=C/N1CC2CC(C1)c1cccc(=O)n1C2 (configuration not stated)	-0.6	20.6	-0.6	0.2	-1.7
SMILES	Mtb bLac sens	GDH-TPI counter	UGM FP inh	Mtb FBA inh	Rv3671c protease
Cc1c(OCc2nn[nH]n2)ccc2c3c(c(=O)oc12)CCCC3	4.8	7.0	5.4	124.4*	1.6
Cc1c(C)c2c(OCC(=O)NCc3ccccn3)cc3c(c2oc1=O)CCC(C)(C)O3	-3.1	23.5	2.0	+	-9.0
Cc1ccc[n+](CC(=O)Nc2ccc([N+](=O)[O-])cc2)c1	-6.4	42.0*	-0.6	1.9	8.8
COc1ccc2c(ccc[n+]2CC(=O)c2ccc(C)cc2)c1	7.7	3.5	2.0	31.2*	2.9
CN1/C(=C\C=C(C#N)C#N)C(C)(C)c2ccccc21	-3.1	8.6	71.5*	-4.2	1.5
COCCNC(=O)CCSc1nc(-c2ccc(OC)cc2)cc(C(F)(F)F)n1	1.8	35.6*	1.3	22.1	0.1
CCCCC(c1nnnn1C(C)C)N1CCN(C(=O)c2ccco2)CC1 (configuration not stated)	2.9	0.8	4.1	4.1	4.4
COc1ccccc1/C=C/C(=O)Nc1cccc(S(=O)(=O)NC2=NCCCCC2)c1	-3.3	15.1	1.1	1.1	1.0
CC1CN(C(=O)COC(=O)c2ccc3ncsc3c2)CC(C)O1 (configuration not stated)	0.8	3.4	-1.9	-1.8	-3.1
